A selection: hits, their analogues and other compounds. The true share with any hit is near 0.49%.
TCR act: activates T cell receptor signaling | Potency, µM (top dose mostly 9.22 µM), hits mostly activators | 330,000 tested, under 10 active | primary human leukocytes, anti-CD3, IL-2 HTRF, 48 h
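1) Mix primary human leukocytes, a-CD3 beads and compound. 2) Incubate 48 hr. 3) Add HTRF IL-2 reagents (a-IL-2-K, a-IL-2-d2).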
Tb PFK inh-1: inhibitors of T. brucei phosphofructokinase | O15648 | T. brucei PFK, ADP-Glo luminescence | Potency, µM (top dose mostly 57.5 µM), usual class: inhibitors | hit rate 0.17% among 330,000 | AID 485367; also: nearly all actives have a fitted effect of over 60% in size
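1.25 nM PFK with 0.5 mM F6P and 0.1 mM ATP in 0.1 M TEA pH 8.0, 5 mM MgCl2, incubated 45 min at room temperature; ADP measured by ADP-Glo luminescence; compounds titrated up to 57 uM.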
BCR signal inh: inhibitors of chronic active B-cell receptor signaling; ABC-DLBCL IkBa-CBG/CBR reporter, luminescence ratio, 4 h; Potency, µM (doses to about 46.1 µM), usual class: inhibitors; hit rate 0.05% among 340,000; AID 493014; active = well fitted inhibition curve with a large enough effect in the signal ratio, with a control signal flat, not every such curve was filed as active; inconclusive = small, poorly fitted or top-dose-only effect, or effect the other way, or a change in a side signal; the % refers to the signal ratio
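Concentration-response series (up to 46 uM) were applied to TMD8 dual-reporter cells for 4 h at 37C with doxycycline. Green/red ratio, after filter-overlap correction, defined %Activity; red signal alone was normalised to basal cells and zero luminescence.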
CCT modulator: changes cytosolic chaperonin activity. purified chaperonin ATPase assay, HTRF ADP detection, 30 min. activity change, % (test concentration not listed), hits read low. hit rate 0.3% among 360,000; in the data active = activity change below about -30%
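ATPase activity: ADP formed was measured by HTRF Transcreener (665/615 nm ratio) after 30 min at 37 deg C with 10 uM ATP. Compounds screened at one 76 uM concentration against 40 or 20 nM TRiC in Tris pH 7.4/KCl/MgCl2/DTT buffer.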
S-ASM inh: human S-ASM enzyme inhibition; Potency, µM (titrated, usually from 57.5 µM), most hits filed as inhibitors; hit rate 0.006% among 340,000; P17405; placental ASM, HMU-PC fluorogenic substrate, 60 min
Target sequence (P17405 47-631 limits assumed): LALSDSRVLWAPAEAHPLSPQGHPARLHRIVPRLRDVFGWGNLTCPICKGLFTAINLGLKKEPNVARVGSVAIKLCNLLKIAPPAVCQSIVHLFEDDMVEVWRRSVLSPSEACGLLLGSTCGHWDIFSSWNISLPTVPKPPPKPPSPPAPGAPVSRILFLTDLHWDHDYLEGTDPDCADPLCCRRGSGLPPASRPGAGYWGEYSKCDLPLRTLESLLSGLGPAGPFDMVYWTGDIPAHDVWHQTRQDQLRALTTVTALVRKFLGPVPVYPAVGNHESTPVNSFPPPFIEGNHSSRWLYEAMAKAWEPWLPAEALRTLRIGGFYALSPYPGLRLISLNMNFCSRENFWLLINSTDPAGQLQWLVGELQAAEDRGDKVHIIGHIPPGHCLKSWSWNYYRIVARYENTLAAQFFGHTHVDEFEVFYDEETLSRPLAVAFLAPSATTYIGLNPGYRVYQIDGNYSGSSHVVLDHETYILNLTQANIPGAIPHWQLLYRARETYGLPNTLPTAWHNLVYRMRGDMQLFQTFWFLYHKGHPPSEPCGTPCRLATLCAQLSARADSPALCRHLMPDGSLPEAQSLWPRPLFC
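HMU-PC0 cleavage (9 uM final) by human placental ASM, 60 min at 37 °C following 10 min compound exposure at RT; stopped at pH 10, fluorescence Ex 386/Em 447 nm.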
TbPFK ATP: inhibits T. brucei PFK measured by ATP depletion; Potency, µM (titrated, usually from 57.5 µM); Tb PFK enzyme, ATP depletion, Kinase-Glo Plus luminescence; shares compounds with Tb PFK inh-1; hit rate 47% among 1,100; calls by dose curve; also: nearly all actives have a fitted effect of over 60% in size
Tb PFK inh-2: validation of T. brucei phosphofructokinase inhibitors; shares compounds with Tb PFK inh-1; purified T. brucei PFK, ADP-Glo luminescence, 45 min; Potency, µM (doses to about 57.5 µM), most hits filed as inhibitors; hit rate 41% among 1,100; AID 504637; also: nearly all actives have a fitted effect of over 60% in size
Each line names hits and unclear results; the compound was inactive in the other large screens (follow-up assays come after a bar, where shown). Unless noted, calls follow the shape of the dose curve; as a rule, active = well fitted curve in the direction sought with a large enough effect; inconclusive = small, poorly fitted or top-dose-only effect, or another doubt; inactive = no such curve, though single readings can be large; an effect the other way counts as inactive or inconclusive.

COc1ccc(C2(C(=O)c3ccccc3)C(=O)c3ccccc3C2=O)cc1	BCR signal inh inconclusive
c1ccc2[nH]c(CCN3CCCCC3)nc2c1	none (no result: TCR act, Tb PFK inh-1, BCR signal inh, S-ASM inh)
O=[N+]([O-])c1cc2c(cc1Br)CCN2	Tb PFK inh-1 3.4µM (no result: TCR act) | TbPFK ATP 4.3µM | Tb PFK inh-2 6µM
O=C(Cc1ccccc1)Oc1ccc([N+](=O)[O-])cc1	none
Cc1ccc(C(=O)CSc2nnc(CNc3ccc(F)cc3)o2)cc1	Tb PFK inh-1 17µM | TbPFK ATP inconclusive | Tb PFK inh-2 24µM
S=C(NCCc1ccccc1)N1Cc2ccccc2-n2nncc2C1	none (no result: TCR act, Tb PFK inh-1, BCR signal inh, S-ASM inh)
N#C/C(=C\c1ccc(O)cc1)C(=O)O	none (no result: Tb PFK inh-1, BCR signal inh)
NC(=O)CC(NC(=O)Cc1cccc2ccccc12)c1ccc(N2CCc3ccccc3C2)c([N+](=O)[O-])c1 (stereo not drawn)	BCR signal inh inconclusive
C[N+]12CCC(CC1)C(OC(=O)C(O)(c1ccccc1)c1ccccc1)C2 (stereo not drawn)	BCR signal inh inconclusive
CN(C(=O)Nc1ccc(Cl)c(Cl)c1)c1ccccc1C(=O)O	Tb PFK inh-1 15µM | TbPFK ATP inconclusive | Tb PFK inh-2 inconclusive
Clc1nssc1=Nc1nncs1	Tb PFK inh-1 4.3µM, BCR signal inh inconclusive | TbPFK ATP 12µM | Tb PFK inh-2 9.5µM
COc1cccc(C(=O)NC(=S)Nc2ccccc2N2CCCCC2)c1	BCR signal inh inconclusive
O=C(O)c1ccccc1-c1ccc(C=C2C(=O)N(c3ccccc3)C(=S)N(c3ccccc3)C2=O)o1	BCR signal inh inconclusive
CC(C)CNC(=O)c1cccc(NC(=O)c2ccc(Cl)c([N+](=O)[O-])c2)c1	Tb PFK inh-1 24µM | TbPFK ATP 11µM | Tb PFK inh-2 21µM
ClCCN(CCCl)c1ccc(-n2cnc3c(Cl)ncnc32)cc1	none (no result: Tb PFK inh-1, BCR signal inh)
COc1cccc(Nc2nnc(SCC(=O)N3CCOCC3)s2)c1	BCR signal inh inconclusive
CC(=O)N1CCN(c2ccc(NC(=O)c3ccccc3)cc2)CC1	BCR signal inh inconclusive
O=Cc1cn(Cc2ccc([N+](=O)[O-])cc2)c2ccccc12	Tb PFK inh-1 17µM | TbPFK ATP inconclusive | Tb PFK inh-2 inconclusive
CS(=O)(=O)c1ccc(C2=C(CNC(=O)c3nccs3)[C@H]3CC[C@@H](C2)N3Cc2ccco2)cc1	none (no result: TCR act, Tb PFK inh-1, BCR signal inh, S-ASM inh)
Cc1ccc(Cn2cc(C=O)c3ccccc32)cc1	none
O=C(COc1ccc([N+](=O)[O-])cc1)Nc1ccncc1	Tb PFK inh-1 inconclusive | TbPFK ATP inconclusive | Tb PFK inh-2 inconclusive
O=C(/C=C/c1ccc(O)c(O)c1)OC(Cc1ccc(O)c(O)c1)C(=O)O (stereo not drawn)	Tb PFK inh-1 2.7µM | TbPFK ATP 3.4µM | Tb PFK inh-2 inconclusive
CN1CCN(C(=O)COc2ccc3ccccc3c2)CC1	BCR signal inh inconclusive
COC(=O)C(O)(c1ccc(NC(=O)c2cccs2)cc1)C(F)(F)F (stereo not drawn)	none
CC1(c2ccc(Cl)cc2Cl)NC(=O)N(CC(=O)Nc2ccc3[nH]c(=O)[nH]c3c2)C1=O (stereo not drawn)	Tb PFK inh-1 inconclusive, BCR signal inh inconclusive | TbPFK ATP inconclusive | Tb PFK inh-2 inconclusive
N/C(=N\N=C/c1ccc(-c2ccc(O)c(C(=O)O)c2)o1)N[N+](=O)[O-]	BCR signal inh inconclusive
O=C(NNS(=O)(=O)c1ccccc1F)c1cc(-c2ccccc2)n[nH]1	Tb PFK inh-1 inconclusive | TbPFK ATP inactive | Tb PFK inh-2 inconclusive
N#CC1=C(SCC(=O)c2ccc(Cl)cc2)NC2=C(C(=O)CCC2)C1c1ccco1 (stereo not drawn)	BCR signal inh inconclusive
CCN(CC)C(=O)c1ccc(NC(=O)c2c(C)noc2C)cc1	none
S=C1CN=C(c2ccccc2Cl)c2cc(Cl)ccc2N1	none
O=[N+]([O-])c1ccc(C(c2ccc([N+](=O)[O-])cc2)c2ccc([N+](=O)[O-])cc2)cc1	none (no result: Tb PFK inh-1, BCR signal inh)
CC(=O)c1c(C)nc(-c2ccc(Cl)cc2)nc1N	Tb PFK inh-1 inconclusive, BCR signal inh inconclusive | TbPFK ATP inconclusive | Tb PFK inh-2 inconclusive
C[C@H](CO)N1C[C@H](C)[C@@H](CN(C)C(=O)Oc2ccccc2)OCc2cnnn2CCCC1=O	none (no result: TCR act, Tb PFK inh-1, BCR signal inh, S-ASM inh)
CC(=O)c1c(C)nc(-c2ccc(Cl)cc2)nc1N=CN(C)C	Tb PFK inh-1 2.7µM | TbPFK ATP 9.5µM | Tb PFK inh-2 12µM
O=C(c1cccn(Cc2cccc(Cl)c2)c1=O)N1CCOCC1	Tb PFK inh-1 24µM | TbPFK ATP 21µM | Tb PFK inh-2 24µM
Nc1nc2ccccc2n1CCOc1ccc(F)cc1	Tb PFK inh-1 inconclusive | TbPFK ATP 13µM | Tb PFK inh-2 21µM
Cc1ccc2c(c1)C1CN(C)CCC1N2C(=O)c1cccs1 (stereo not drawn)	BCR signal inh inconclusive
Cc1noc(C)c1COc1ccc(C(=O)NNC(=O)c2ccccc2O)cc1	Tb PFK inh-1 5.4µM | TbPFK ATP inactive | Tb PFK inh-2 inactive
COc1ccc(OC)c(NC(=O)COC(=O)c2cc3c(s2)CCC3)c1	Tb PFK inh-1 inconclusive | TbPFK ATP inconclusive | Tb PFK inh-2 inconclusive
CC(=O)N1CCN(c2ccc(NC(=O)c3ccc(Cl)c([N+](=O)[O-])c3)cc2)CC1	Tb PFK inh-1 inconclusive, BCR signal inh inconclusive | TbPFK ATP inconclusive | Tb PFK inh-2 30µM
O=c1[nH]c2ccccc2n1C1CCN(Cc2ccc(-c3[nH]c4cc5ncnc5cc4nc3-c3ccccc3)cc2)CC1	none (no result: TCR act, Tb PFK inh-1, BCR signal inh, S-ASM inh)
Cc1ccc(NC(=O)CN2C(=O)CN=C(c3ccccc3)c3ccccc32)cc1Cl	none (no result: TCR act, Tb PFK inh-1, CCT modulator, S-ASM inh)
CC1=C(O)C(=O)C=C2C1=CC=C1C2(C)CCC2(C)C3CC(C)(C(=O)O)CCC3(C)CCC12C (stereo not drawn)	none (no result: Tb PFK inh-1, BCR signal inh)
Cc1cccnc1NC(=O)C1CCCN(S(=O)(=O)c2ccc3c(c2)oc(=O)n3C)C1 (stereo not drawn)	BCR signal inh inconclusive
COc1ccccc1NC(=O)COC(=O)c1cn(C)c2ccccc12	BCR signal inh inconclusive
O=C(Cc1ccc(F)cc1)N/N=C/c1ccc(-c2ccc(Cl)c(C(=O)O)c2)o1	Tb PFK inh-1 inconclusive | TbPFK ATP inconclusive | Tb PFK inh-2 inconclusive
Cc1n[nH]c(C)c1Sc1ccccc1[N+](=O)[O-]	Tb PFK inh-1 inconclusive | TbPFK ATP inconclusive | Tb PFK inh-2 inconclusive
COP(=O)(OC)/C(C=O)=N/Nc1ccc([N+](=O)[O-])cc1	none
O=C(O)C1CCCCC1C(=O)Nc1cccc(Br)c1 (stereo not drawn)	Tb PFK inh-1 17µM | TbPFK ATP 12µM | Tb PFK inh-2 27µM
